Results taken from PubChem BioAssay.
Further: test concentration not given here.

Assay: compound effects on hepatocellular carcinoma cell viability – HepG2, calcein-AM fluorescence, 48 h, basal, profiling panel (AID 1164)
Conditions: higher = more signal
`O=C1O[C@H](c2ccccc2)[C@H](c2ccccc2)N2[C@H]1[C@@H](C(=O)N1CCN(c3ncccn3)CC1)[C@]1(C(=O)Nc3ccc(C#CC4=CCCCC4)cc31)[C@H]2c1ccc(O)cc1` showed a z-score of 0.469.
Work on `O=C1OCCC/C=C\[C@H]2OC34C=CCN(c5ccc6ccccc6c5)C(=O)[C@H]3N(CCCCCCO)C(=O)[C@@H]4C12` (some centres not stated) yielded a z-score of 2.
Work on `C#CCN(CC=C(C)C)[C@H](CO)c1ccccc1` yielded a z-score of -0.7.
In the case of `C=C(CCCC)C(=O)CC[C@H](OC(C)=O)c1cccc(OCCO)c1`, the z-score is reported as -0.889.
With `COCCOC(=O)N1C(=O)[C@@]2(c3cc(C#Cc4ccc(OC)cc4)ccc31)[C@H](C(N)=O)[C@H]1C(=O)O[C@H](c3ccccc3)[C@H](c3ccccc3)N1[C@@H]2c1ccccc1OCCO` the z-score was -1.76.
With `COc1ccc(C(=O)Nc2cccc(CN3C(=O)[C@]4(O[C@H](CCO)[C@@H]([Si](C)(C)c5ccc(OC)cc5)[C@@H]4C)c4ccccc43)c2)cc1` the z-score was -4.73.
In the case of `Cc1ccc(S[C@]2(C(=O)NCC(F)(F)F)CC(=O)N(C(C)C)[C@@H]2c2ccc(CO)cc2I)cc1`, the z-score is reported as -0.0366.
With `COC(=O)[C@@]1(Cc2ccc(OC)cc2)[C@H]2c3cc(C(=O)N(C)C)n(CCN4CNCC4=O)c3C[C@H]2CN1C(=O)c1ccccc1` the z-score was -0.254.
Compound `COCCOC(=O)N1C(=O)[C@@]2(c3cc(C#CCNC(N)=O)ccc31)[C@H](C(=O)NC[C@H](O)c1ccccc1)[C@H]1C(=O)O[C@H](c3ccccc3)[C@H](c3ccccc3)N1[C@@H]2c1ccccc1OCCO` has a z-score of 0.829.
In the case of `CC(C)(C)OC(=O)CC[C@]1(C(=O)O)N=C(c2ccc(OCCCO)cc2)O[C@H]1c1ccccc1N=[N+]=[N-]`, the z-score is reported as 0.331.
For `O=C1C2C=CC(C(O)C(c3ccccc3)c3ccccc3)N(n3cnnc3)C2C(=O)N1Cc1ccccc1` (configuration not stated), the z-score was -1.13.

Assay: compound effects on multiple myeloma cell viability – MM1S, calcein-AM fluorescence, 48 h, basal, profiling panel (AID 1165);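 further: viability of MM1S multiple myeloma cells under basal unstimulated conditions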
Conditions: higher = more signal
Work on `C=C(COC)/C(=C/C[C@@H](OC(C)=O)c1ccc(CO)o1)c1cnc2ccccc2c1` yielded a z-score of 0.0139.
Compound `COc1ccc(C#Cc2ccc3c(c2)[C@]2(C(=O)N3)[C@H](c3ccccc3OCCO)N3[C@H](c4ccccc4)[C@H](c4ccccc4)OC(=O)[C@H]3[C@@H]2C(=O)O)cc1` has a z-score of -3.32.
Compound `COc1ccc([Si](C)(C)[C@@H]2[C@@H](CC(=O)N3Cc4ccccc4C[C@H]3CO)O[C@]3(C(=O)N(C)c4c(Br)cc(C)cc43)[C@H]2C)cc1` has a z-score of -2.66.
For `C=C(CCCC)C(=O)CC[C@@H](OC(=O)c1cccnc1)c1ccc(CO)o1`, the z-score was -0.238.
Compound `Cc1ccc(S[C@]2(C(=O)NCC(C)C)CC(=O)N(Cc3cc(C(F)(F)F)cc(C(F)(F)F)c3)[C@@H]2c2ccc(CO)cc2I)cc1` has a z-score of -3.16.
For `CO[C@H]1O[C@H](CO)[C@@H](OC(=O)Nc2ccc(Br)cc2)[C@H](OC(=O)c2cc3ccccc3[nH]2)[C@H]1OC(=O)c1cc2ccccc2[nH]1`, the z-score was -3.23.
`CCc1oc(CC[C@@H](CO)NC(=O)NCCn2cc(C3(O)CCCCC3)nn2)c(C(=O)OC)c1C(=O)OC` showed a z-score of -0.0035.
Work on `COc1ccc(C(=O)Nc2ccc(CN3C(=O)[C@@]4(O[C@@H](CCn5cc([C@H](O)c6ccccc6)nn5)[C@H]([Si](C)(C)c5ccc(OC)cc5)[C@H]4C)c4ccccc43)cc2)cc1` yielded a z-score of -2.72.
Compound `Cc1ccc(C(C)CC(O)C2C=CC3C(=O)N(c4ccccc4)C(=O)C3N2Nc2ccc([N+](=O)[O-])cc2)o1` (configuration not stated) has a z-score of -0.0308.
`COCCCNC(=O)[C@@]1(Cc2ccccc2N=[N+]=[N-])N=C(c2ccc(OCCCO)cc2)O[C@H]1c1ccccc1N=[N+]=[N-]` showed a z-score of -1.88.
For `COCCOC(=O)N1C(=O)[C@@]2(c3cc(C#Cc4ccc(OC)cc4)ccc31)[C@H](c1ccccc1OCCO)N1[C@H](c3ccccc3)[C@H](c3ccccc3)OC(=O)[C@H]1[C@@H]2C(=O)N1CCN(c2ncccn2)CC1`, the z-score was -0.653.
Work on `COc1cc2c(cc1OC)CN(C(=O)[C@H]1[C@@H]3C(=O)O[C@@H](c4ccccc4)[C@@H](c4ccccc4)N3[C@@H](c3ccc(O)cc3)[C@]13C(=O)Nc1ccc(C#CC4=CCCCC4)cc13)CC2` yielded a z-score of -0.35.
Compound `CCCCc1cn(C[C@H](Cc2ccccc2)NC(=O)N[C@H](CO)CCc2oc(C(C)=O)c(C(=O)OC)c2C(=O)OC)nn1` has a z-score of 0.787.
`CN(C)C(=O)[C@]1(Cc2ccccc2N=[N+]=[N-])N=C(c2ccc(OCCCO)cc2)O[C@@H]1c1ccccc1` gave a z-score of -1.02.
Work on `C=CCNC(=O)[C@@H]1[C@H]2C(=O)O[C@H](c3ccccc3)[C@H](c3ccccc3)N2[C@H](c2ccc(OCCO)cc2)[C@@]12C(=O)Nc1ccc(C#CCCO)cc12` yielded a z-score of -0.563.
For `[N-]=[N+]=NCc1ccccc1C[C@]1(C(=O)N2CCOCC2)N=C(c2ccc(OCCCO)cc2)O[C@H]1c1ccccc1N=[N+]=[N-]`, the z-score was -1.28.
Compound `C=CCNC(=O)[C@H]1[C@@H]2C(=O)O[C@@H](c3ccccc3)[C@@H](c3ccccc3)N2[C@@H](c2ccc(OCCO)cc2)[C@]12C(=O)Nc1ccc(C#CC3=CCCCC3)cc12` has a z-score of -1.99.
With `COC(=O)[C@@]1(Cc2ccc(OC)cc2)[C@H]2c3cc(C(=O)N4CCCC4)n(Cc4ccccc4)c3C[C@H]2CN1C(=O)c1ccccc1` the z-score was -1.63.
With `CCCC[C@@H]1C[C@H]1[C@@H](NC(=O)c1ccco1)c1ccc(C(=O)OC)cc1` the z-score was -1.77.
`C=CCOC(=O)[C@H]1[C@@H]2C(=O)O[C@@H](c3ccccc3)[C@@H](c3ccccc3)N2[C@@H](c2ccc(OCCOC(=O)[C@H]3C[C@H]4C(=O)N[C@@H](CC(C)C)C(=O)N4[C@H]3c3ccc(O)cc3)cc2)[C@]12C(=O)Nc1ccc(I)cc12` showed a z-score of -2.02.
With `COC(=O)c1c(CC[C@@H](CO)NC(=O)N[C@@H](C)Cn2cc(C3(O)CCCCC3)nn2)oc(C(C)=O)c1C(=O)OC` the z-score was 0.0508.
In the case of `CC(C)N1C(=O)[C@@]2(Cc3ccccc31)c1ccccc1C(=O)N(C1CCCCC1)[C@H]2c1ccc(CO)cc1`, the z-score is reported as -0.546.
`CN(C)CCCNC(=O)[C@@]1(c2ccc([N+](=O)[O-])cc2)CC(=O)N(C2CCCCC2)[C@@H]1c1ccc(CO)cc1I` gave a z-score of -3.86.
Work on `CCOC(=O)C[C@H]1[C@H](OC(=O)c2ccc(C(=O)c3ccccc3)cc2)[C@@H](NC(=O)c2ccc(-c3ccccc3)cc2)c2cc(OCCCO)ccc2N1C(=O)c1ccccc1` yielded a z-score of -0.821.
Work on `C=CCNC(=O)[C@@H]1[C@H]2C(=O)O[C@H](c3ccccc3)[C@H](c3ccccc3)N2[C@H](c2ccc(OCCO)cc2)[C@@]12C(=O)Nc1ccc(C#Cc3ccc(OC)cc3)cc12` yielded a z-score of -0.891.
In the case of `O=C1O[C@H](c2ccccc2)[C@H](c2ccccc2)N2[C@H]1[C@@H](C(=O)N1CCN(c3ncccn3)CC1)[C@]1(C(=O)Nc3ccc(C#CC4=CCCCC4)cc31)[C@H]2c1ccc(O)cc1`, the z-score is reported as -0.36.
In the case of `O=C1OCCC/C=C\[C@H]2OC34C=CCN(c5ccc6ccccc6c5)C(=O)[C@H]3N(CCCCCCO)C(=O)[C@@H]4C12` (some centres not stated), the z-score is reported as 1.92.
For `C#CCN(CC=C(C)C)[C@H](CO)c1ccccc1`, the z-score was 0.0539.
Compound `C=C(CCCC)C(=O)CC[C@H](OC(C)=O)c1cccc(OCCO)c1` has a z-score of -1.12.
Compound `COCCOC(=O)N1C(=O)[C@@]2(c3cc(C#Cc4ccc(OC)cc4)ccc31)[C@H](C(N)=O)[C@H]1C(=O)O[C@H](c3ccccc3)[C@H](c3ccccc3)N1[C@@H]2c1ccccc1OCCO` has a z-score of -2.32.
For `COc1ccc(C(=O)Nc2cccc(CN3C(=O)[C@]4(O[C@H](CCO)[C@@H]([Si](C)(C)c5ccc(OC)cc5)[C@@H]4C)c4ccccc43)c2)cc1`, the z-score was -2.78.
In the case of `Cc1ccc(S[C@]2(C(=O)NCC(F)(F)F)CC(=O)N(C(C)C)[C@@H]2c2ccc(CO)cc2I)cc1`, the z-score is reported as -2.2.
Work on `COC(=O)[C@@]1(Cc2ccc(OC)cc2)[C@H]2c3cc(C(=O)N(C)C)n(CCN4CNCC4=O)c3C[C@H]2CN1C(=O)c1ccccc1` yielded a z-score of 0.316.
Work on `COCCOC(=O)N1C(=O)[C@@]2(c3cc(C#CCNC(N)=O)ccc31)[C@H](C(=O)NC[C@H](O)c1ccccc1)[C@H]1C(=O)O[C@H](c3ccccc3)[C@H](c3ccccc3)N1[C@@H]2c1ccccc1OCCO` yielded a z-score of 0.837.
In the case of `CC(C)(C)OC(=O)CC[C@]1(C(=O)O)N=C(c2ccc(OCCCO)cc2)O[C@H]1c1ccccc1N=[N+]=[N-]`, the z-score is reported as -0.128.
Compound `O=C1C2C=CC(C(O)C(c3ccccc3)c3ccccc3)N(n3cnnc3)C2C(=O)N1Cc1ccccc1` (configuration not stated) has a z-score of -1.09.
